Measurements reported in ChEMBL document CHEMBL5308541, “MAIP: An Open-Source Tool to Enrich High-Throughput Screening Output and Identify Novel, Druglike Molecules with Antimalarial Activity” (ACS Med Chem Lett, 2023).
The campaign covered roughly 4,800 compounds. About 420 (8.8%) showed an effect of 50% or more. This excerpt belongs to a sample that is enriched for strong results.

tested on: Plasmodium falciparum; test: Confirmatory screen in NF54 nanoGlo assay, in single point, at 2uM, 72h; format: functional, Erythrocyte; conditions: timepoint 72 hour

Row | Structure (SMILES) | % Inhibition
1 | CC(C)(C)c1ccc(CNC[C@H](O)c2ccc(F)cc2F)cc1 | 95%
2 | CN1CCC(N(C)c2ccccc2CNC[C@@H](O)c2cccc(Cl)c2)CC1 | 23%
3 | CN1CCN(c2ccc(C(F)(F)F)cc2NCc2cnc[nH]2)CC1 | 62%
4 | Cc1ccc(CNc2ncnc(N)c2Cl)c(N2CCCC2)n1 | 50%
5 | Fc1ccc(N2CC[C@H](CN3CCC(c4c[nH]c5ccccc45)(c4c[nH]c5ccccc45)CC3)C2)cc1 | 97%
6 | O[C@@H](CNCc1ccc2c(c1)CCO2)c1ccc(F)c(F)c1 | 61%
7 | CN1C2CCC1CC(OC(=O)C1CCC(C(=O)OC3CC4CCC(C3)N4C)(c3ccccc3)c3ccccc31)C2 (stereo not drawn) | 49%
8 | CN(C)CC12CNCC1CN(c1ccnc3cc(Cl)ccc13)C2 (stereo not drawn) | 98%
